Laboratory results published in PubChem BioAssay AID2035 (National Center for Advancing Translational Sciences (NCATS), 2009).
Some of the results follow. Where a call stands in place of a potency, no number is given. Active and inactive are the calls of the source. Calls come from the whole dose curve; as a rule, active = well fitted inhibition curve with a large enough effect; inconclusive = small, poorly fitted or top-dose-only effect; inactive = flat fitted curve, though single readings scatter.

experiment: Confirmatory Assay for Inhibitors of Human Galactokinase (GALK): Phenol-HRP redox assay counterscreen; details: Phenol red-HRP H2O2 redox cycling, absorbance 600 nm; series mostly up to 115 µM
Excerpt: NIH Molecular Libraries Probe Production Centers Network [MLPCN] NIH Chemical Genomics Center [NCGC] MLPCN Grant: R03 MH085689-01 Assay Submitter (PI): Kent Lai (University of Utah School of Medicine, 50 N Mario Capecchi Drive, Salt Lake City, UT 84132) NCGC Assay Overview: One mM dithiothreitol (DTT) was used as a reducing agent to maintain the galactokinase (GALK) enzyme in its active form in the GALK qHTS screen (AID: 1868). However, it has been shown that in the presence of DTT a number of compounds also undergo redox recyling, generating a significant amount of H2O2 that can oxidize crucial cysteine residues in the enzyme, leading to and a false-positive result. To evaluate and flag redox recycling compounds for compounds re-acquired from the qHTS screen, an endpoint colorimetric assay developed by Johnston et al. was adopted and optimized for a 1536-well plate format. In brief, the assay detects the presence of H2O2 by following the change in absorbance at 600 nm due to oxidation of phenol red (Sigma, cat# 114537) catalyzed by horseradish peroxidase (HRP; Invitrogen). A stop reagent, 1N NaOH was added prior to reading the absorbance. DMSO and different concentrations of hydrogen peroxide (Sigma, cat# 216763) in the GALK buffer were used as negative and positive controls respectively.
NCGC Assay Protocol Summary: Two uL/well of GALK buffer (20mM HEPES pH8.0, 5 mM MgCl2, 60 mM NaCl, 1 mM DTT, 0.01% BSA final concentration) was dispensed into a 1536-well assay plates (Greiner, black clear bottom plates) with Aurora Discovery BioRAPTR Flying Reagent Dispenser (FRD; Beckton-Dickenson). Compound and control solutions (23 nL each) were transferred to the assay plate in their respective wells using Kalypsys pin tool equipped with a 1536-pin tool head and incubated at room temperature for 30 min. Presence of H2O2 produced by redox cycling compounds was detected by adding 2 uL/well phenol red - HRP detection reagent ([…] phenol red in 1x Hanks Balanced Salt Solution, 25 U/mL HRP final concentrations). After 15 min of room temperature incubation, the reaction was stopped by adding 2 uL/well 1N NaOH and incubated for an additional 1 hr at room temperature. The absorbance at 600 nm was measured using the ViewLux plate reader (Perkin Elmer, Waltham, MA) with 6000 light energy, 2 sec exposure, and 2x binning instrument settings.

Row | SMILES | Potency
1 | N#Cc1c(N2CCCCC2)nc(N)c2c(N)nc(SCC(=O)O)cc12 | 18.8 µM (active)
2 | CCS(=O)(=O)C1=NSC2=NC(=O)/C(=C\c3ccc(OS(=O)(=O)c4ccccc4)cc3)C(=N)N21 | inactive
3 | COc1cccc2cc(-c3cc(=O)oc4cc(C)c(O)cc34)oc12 | inactive
4 | CCOC(=O)c1c(C)[nH]c2c1-c1ccccc1C(=O)C2=O | 1.19 µM (active)
5 | O=C(Nc1nnc(S(=O)(=O)N2CCOCC2)s1)c1cccc(Br)c1 | inactive
6 | Oc1c(Cl)cc(Cl)c(Cl)c1Cc1c(O)c(Cl)cc(Cl)c1Cl | inactive
7 | N#C/C(=C(/O)Cc1cccc2ccccc12)c1nc2ccccc2s1 | inactive
